Among all 230,000 compounds or so, fewer than 10 were called active. Not shown: some 3% with an inconclusive outcome. Not all results are given here. Unmarked numbers belong to inactive results. The call rests on the fitted dose curve; in most records, active means well fitted curve in the direction sought with a large enough effect; inconclusive means small, poorly fitted or top-dose-only effect, or effect the other way, or another doubt; inactive means no such curve, though single readings can be large or run the other way.
These compounds were tested against Runt-related transcription factor 1 (Homo sapiens) + Core-binding factor subunit beta (Homo sapiens) (UniProt Q01196+Q13951) (assay: qHTS Assay for Compounds Blocking the Interaction Between CBF-beta and RUNX1 for the Treatment of Acute Myeloid Leukemia). Conditions: AlphaScreen CBFb-His/RUNX1-biotin binding, biochemical; series mostly up to 59.8 µM.
Sequence of Runt-related transcription factor 1 (Homo sapiens) + Core-binding factor subunit beta (Homo sapiens) (Q01196 whole entry, looked up): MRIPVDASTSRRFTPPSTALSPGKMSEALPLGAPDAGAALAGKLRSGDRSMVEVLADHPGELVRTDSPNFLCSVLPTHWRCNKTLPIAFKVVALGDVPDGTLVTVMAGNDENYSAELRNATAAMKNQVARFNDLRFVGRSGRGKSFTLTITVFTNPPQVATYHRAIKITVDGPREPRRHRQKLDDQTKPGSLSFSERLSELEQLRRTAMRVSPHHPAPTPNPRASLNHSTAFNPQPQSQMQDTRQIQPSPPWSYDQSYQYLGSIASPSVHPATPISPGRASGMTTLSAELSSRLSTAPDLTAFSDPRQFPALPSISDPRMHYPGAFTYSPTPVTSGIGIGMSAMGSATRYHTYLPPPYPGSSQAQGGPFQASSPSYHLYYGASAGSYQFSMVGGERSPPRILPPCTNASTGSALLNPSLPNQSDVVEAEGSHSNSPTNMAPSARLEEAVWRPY
Sequence of Runt-related transcription factor 1 (Homo sapiens) + Core-binding factor subunit beta (Homo sapiens) (Q13951 whole entry, looked up): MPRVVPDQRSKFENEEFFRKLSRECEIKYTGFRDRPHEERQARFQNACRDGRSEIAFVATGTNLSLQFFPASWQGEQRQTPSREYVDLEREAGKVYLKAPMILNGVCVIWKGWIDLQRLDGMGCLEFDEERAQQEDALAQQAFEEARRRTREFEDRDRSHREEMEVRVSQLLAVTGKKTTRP
Excerpt: NIH Chemical Genomics Center [NCGC]
NIH Molecular Libraries Probe Production centers Network [MLPCN]
Assay Submitter (PI): Paul Liu
Core Binding Factor (CBF) abnormalities are associated with 20-25% of all acute myeloid leukemias (AML), of which 5-10% are further sub classified as acute myelomonocytic leukemia with eosinophilia, also known as M4Eo in the FAB classification scheme. This subtype of leukemia is usually associated with chromosome 16 inversion (p13:q22). Chromosome 16 inversion results in formation of the fusion oncogene CBFB-MYH11, which encodes the fusion protein CBF-beta-SMMHC.
It has been hypothesized that the interference of CBF-beta and RUNX1 binding could have therapeutic implications for patients with CBF mediated leukemias. We developed a CBF-beta and RUNX1 binding assay in AlphaScreenTM format and optimized it for high throughput screening to search for inhibitors. The goal of this project is to screen MLPCN's compound collection (MLSMR) for identifying the inhibitors of the interaction between CBF-beta and RUNX1 proteins as research probes. If these probes work well in the animal models, the ultimate goal of this project is to development a new drug treatment for this disease.
This assay can not be used to assess how apparent inhibitors interfere with protein binding, and whether inhibitors specifically bind to either protein. Disruption of this protein-protein interaction, through any mechanism, is the intended target activity.
NCGC Assay Protocol Summary:
Step, Parameter, Description
(1) Reagent, 3 uL CBFb-His/RUNX1-biotin mix incubated together for 20 minutes at room temperature (30 nM each)
(2) Compound or control, 23 nL compound stock solution
(3) Incubation, 15 minutes at Room temperature
(4) Reagent, 1 uL 50 ng each of beads (Nickel beads and streptavidin beads)
(5) Incubation, 90 minutes at Room temperature
(6) Detection, Excitation=365 nm Emission=440 nm, Envision reader in AlphaScreenTM mode
Keywords: MLSMR, MLPCN, NIH Roadmap, qHTS, NCGC, Core binding factor, CBF, CBF-beta, Acute myeloid leukemia
Further: % of control where 0% means no effect.

Row | Compound | activity, negative = inhibition
1 | O=C(c1ccccc1)c1cc(-c2ccccn2)c(N2CCOCC2)s1 | inactive
2 | CC1CN(c2nc(Nc3ccccc3)nc(N)c2[N+](=O)[O-])CC(C)O1 (stereo not drawn) | inactive
3 | OCCC#Cc1ccc(CN2CCN(Cc3ccsc3)C(CCO)C2)cc1 (stereo not drawn) | inactive
4 | O=C(O)c1ccc(/C=C2/SC(=S)N(c3cccc(C(F)(F)F)c3)C2=O)cc1 | inactive
5 | COc1ccc2nc(NC(=O)NC3CCCCC3)sc2c1 | inactive
6 | COc1ccc(Br)cc1C1C2C=CCC(C)C2C(=O)N1Cc1ccccc1 (stereo not drawn) | inactive
7 | COc1cc(C(=O)NCc2nnc(SCC(=O)Nc3nc4ccc(C)cc4s3)o2)cc(OC)c1OC | inactive
8 | COCc1cc(=O)[nH]c(-c2ccc(C(F)(F)F)cc2)n1 | inactive
9 | COc1ccc(N2C(=O)/C(=C\c3ccco3)N=C2SCC(N)=O)cc1Cl | inactive
10 | COc1ccc(Cl)cc1NC(=O)NC(C)C(C)(C)C (stereo not drawn) | inactive
11 | CC(C)=CCC[C@]1(C)[C@@H](CC=C(C)C)C[C@@]2(CC=C(C)C)C(=O)[C@]1(C(=O)C(C)C)C(=O)C(CC=C(C)C)=C2O | inactive
12 | COc1ccc(/C=C/C(=O)Nc2ccc(C)cc2)cc1S(=O)(=O)N1CCOCC1 | inactive
13 | Cc1ccc(CNC(=O)C2(C(F)(F)F)C/C(=C\CCO)CCCO2)o1 (stereo not drawn) | inactive
14 | C[C@H]1CCC[C@@]2(C)CCCC[C@]12O | inactive
15 | Oc1ccc(-c2c(-c3ccccc3)nn3c(C(F)(F)F)cc(C(F)(F)F)nc23)cc1 | inactive
16 | COc1ccc2oc(-c3cccc(NC(=O)CSc4ccc(Cl)cc4)c3)nc2c1 | inactive
17 | CC[C@H](C)[C@@H](NC(=O)O[C@@H]1C(=O)c2cc(OC)ccc2O[C@H]1c1cccc(OC)c1)C(=O)OC | inactive
18 | COc1ccc(C2/C=C\CN(C(=O)c3ccc(C)cc3)C(Cc3ccccc3)C(=O)N2Cc2ccc(F)cc2)cc1 (stereo not drawn) | inactive
19 | H-EHIPA-OH | inactive
20 | COC(=O)C(CC(C)C)NS(=O)(=O)c1cc(Br)ccc1Br (stereo not drawn) | inactive
21 | Cc1ccc(C(=O)N/N=C\c2cc(Br)c(Br)o2)cn1 | inactive

Row | Compound | activity, negative = inhibition
22 | COc1ccc(C2/C=C\CN(CC(C)C)CC(=O)N2Cc2ccc(F)cc2)cc1 (stereo not drawn) | inactive
23 | COc1ccc(C(=O)CSc2nnc(NC(=O)C3CC(=O)N(c4cccc(OC)c4)C3)s2)cc1 (stereo not drawn) | inactive
24 | COc1ccc(/C=N/NC(=O)Cn2cc(C(F)(F)F)ccc2=O)cc1 | inactive
25 | COC(=O)c1c(NC(=O)CN(c2ccc(C)c(C)c2)S(C)(=O)=O)sc2c1CCCC2 | inactive
26 | COc1ccc(C(CCN2CCOCC2)c2c(OC)cc(OC)c3c2OC(=O)CC3c2ccc(OC)cc2)cc1 (stereo not drawn) | inactive
27 | COC(=O)c1nc2n(n1)C(c1ccc([N+](=O)[O-])cc1)C(C(=O)Nc1ccc(Cl)cc1)=C(C)N2 (stereo not drawn) | inactive
28 | O=C(COC(=O)c1ccc(S(=O)(=O)Nc2ccccc2)cc1)NCC1CCCO1 (stereo not drawn) | inactive
29 | C=C1CCN(Cc2ccc(OC)cc2)S(=O)(=O)c2ccccc21 | inactive
30 | CC(C)C(NS(=O)(=O)c1ccc(-c2ccc(Br)cc2)cc1)C(=O)O (stereo not drawn) | inactive
31 | CCCC(O)(CCC)C(=O)NN(C(=O)CCl)c1cccc(C)c1 | inactive
32 | COc1ccc(C(=O)Nc2ccc(-n3nncc3C(C)(C)C)cc2)cc1 | inactive
33 | C=CCOC(=O)C(=C)C | inactive
34 | NCCCCC(N)C(=O)O (stereo not drawn) | inactive
35 | O=C(Cn1c(COc2ccccc2)nc2ccccc21)Nc1cc(Cl)c(Cl)cc1Cl | inactive
36 | C/C(=N\NC(=O)CNC(=O)C(c1ccccc1)c1ccccc1)c1ccc(C)cc1 | inactive
37 | COc1ccc(C(=O)NC2CCN(C(=S)NCCc3ccccc3)CC2)cc1 | inactive
38 | O=C(Nc1cc(C(F)(F)F)ccc1Cl)c1cc2nc3c(c(C(F)(F)F)n2n1)CCCC3 | inactive
39 | Cc1cc(OCCCCOc2ccc(C#N)cc2)ccc1[N+](=O)[O-] | inactive
40 | Cc1cc2c(cc1C)N(Cc1ccccc1)C1=NCCCN12 | inactive
41 | CCCc1cc(=O)[nH]c(SCC(=O)N2CCN(S(=O)(=O)c3ccc(C)cc3C)CC2)n1 | inactive
42 | CCOC(=O)c1nn(-c2cccc(C)c2)cc1C(=O)c1ccccc1 | inactive

Row | Compound | activity, negative = inhibition
43 | COc1ccc(-c2nc3c(c4c2C[C@H](c2ccccc2)OC4)CN(C(=O)c2ccco2)CC3)c(C)c1 | 5.84% [at 13.1 µM]
44 | COc1ccc(-c2ccc(OC(=O)NC3CCS(=O)(=O)C3)cc2)cc1 (stereo not drawn) | inactive
45 | COc1ccccc1/C=C/CN1CCC(CO)(Cc2ccccc2)CC1 | inactive
46 | CC(=O)c1c(O)cc2n(c1=O)-c1ccc(Cl)cc1C2(C)C | inactive
47 | C/C(=C\c1ccccc1)C1NC(=O)c2c(sc3c2CCCC3)N1 (stereo not drawn) | inactive
48 | Cc1ccc(-n2cc(CN(C)Cc3nccn3C)c(-c3cccc(C)c3)n2)cc1 | inactive
49 | CC(/C=C/c1ccco1)=N/NC(=O)C1COc2ccccc2O1 (stereo not drawn) | inactive
50 | CCOc1cccc2c1OC1(CCCCC1)N1N=C(c3cccnc3)CC21 (stereo not drawn) | inactive
51 | OCCNCCOc1ccc(Cl)c(Cl)c1 | inactive
52 | Cc1c(CCO)c(=O)[nH]n1C(=O)c1c(F)cccc1F | inactive
53 | O=C1C[C@@H](c2ccc3ccccc3c2)N1S(=O)(=O)c1ccccc1[N+](=O)[O-] | inactive
54 | CCOC(=O)Cn1c(=O)sc2cccc(Cl)c21 | inactive
55 | O=C(CC1C(=O)NCCN1Cc1ccc(-c2ccccc2)cc1)NCC1CCOCC1 (stereo not drawn) | inactive
56 | CCO[C@H]1OC(C(=O)Nc2ccccc2)=C[C@@H](C2CC2)[C@@H]1CCCO | inactive
57 | Cc1ccc2nc(-c3cccnc3)c(NC3CCCC3)n2c1 | inactive
58 | CCCCC/C=C\C/C=C\C/C=C\CCCCCCC(N)=O | inactive
59 | Cc1ccc(C2=NN(C(=O)COc3ncnc4ccccc34)C(c3ccco3)C2)cc1 (stereo not drawn) | inactive
60 | O=C(Cc1ccc(S(=O)(=O)N2CCCC2)s1)NC1CCCCCC1 | inactive
61 | O=C(Nc1ccc(-c2csc(Nc3cccc(C(F)(F)F)c3)n2)cc1)c1cccc(C(F)(F)F)c1 | inactive
62 | CC[C@H](C)[C@H](NC(=O)[C@H](Cc1ccc(O)cc1)NC(=O)[C@@H](NC(=O)[C@H](CCCN=C(N)N)NC(=O)[C@@H](N)CC(=O)O)C(C)C)C(=O)N[C@@H](Cc1cnc[nH]1)C(=O)N1CCC[C@H]1C(=O)N[C@@H](Cc1ccccc1)C(=O)O | inactive
63 | COc1ccc(CCn2c(NN=C3CCCC3)nc3c2c(=O)[nH]c(=O)n3C)cc1 | inactive

Reference: PubChem BioAssay AID1477 (National Center for Advancing Translational Sciences (NCATS), 2009)
